Rows were chosen to be rich in hits. Some 0.78% of all compounds tested hit in one or more screens of this group.
RGS7-Gao: human RGS7-Galphao interaction regulation. binding response (% of control), % at 10 µM. Multiplexed bead flow cytometry, RGS7-Galphao binding; actives lie on both sides. AID 1439. P09471. 220,000 tested, 0.35% active; in the data active = binding response below about 49% or above about 150%; inconclusive = no clear call, values can overlap the other calls; inactive = in between;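 also: fluorescent Galphao held in activated GDP-AlF4 state binding bead-coupled RGS7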
Target sequence (P09471 whole entry, looked up): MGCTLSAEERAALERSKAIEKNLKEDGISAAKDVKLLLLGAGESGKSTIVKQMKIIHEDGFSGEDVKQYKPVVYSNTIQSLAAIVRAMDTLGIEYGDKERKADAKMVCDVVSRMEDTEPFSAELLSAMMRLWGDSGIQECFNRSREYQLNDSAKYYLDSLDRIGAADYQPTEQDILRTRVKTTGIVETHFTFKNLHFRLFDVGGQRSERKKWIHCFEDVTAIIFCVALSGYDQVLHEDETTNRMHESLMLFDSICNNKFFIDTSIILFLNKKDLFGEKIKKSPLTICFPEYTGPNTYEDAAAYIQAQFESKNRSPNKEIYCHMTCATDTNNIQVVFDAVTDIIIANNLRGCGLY
RGS8-Gao: human RGS8-Galphao interaction regulation. P09471. multiplexed bead flow cytometry, RGS8-Galphao binding; actives lie on both sides. response (percent of control binding), % at 10 µM. 220,000 tested, 0.34% active. AID 1423; in the data active = response below about 60% or above about 140%; inactive = in between;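 also: Galphao activated as the GDP aluminium fluoride complex binding bead-coupled RGS8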
RGS16-Gao: RGS16-Galphao interaction regulator (human). O15492+P09471. bead-based flow cytometry RGS16-Galphao binding, fluorescence; actives lie on both sides. binding response (% of control), % at 10 µM. 220,000 tested, 0.38% active. AID 1441;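 also: Galphao activated by GDP with aluminum fluoride before binding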
RGS4-Gao reg: human RGS4-Galphao interaction regulation | binding response (% of control), % at 10 µM | P09471 | Multiplexed bead flow cytometry, RGS4-Galphao binding; actives lie on both sides | 220,000 tested, 0.33% active; in the data active = binding response below about 49% or above about 150%; inactive = in between;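 also: fluorescent Galphao activated with aluminum fluoride binding bead-coupled RGS4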
RGS4-Gao HTS: regulators of human RGS4-Galphao interaction. shares compounds with RGS16-Gao. 1,600 tested, 99% active. RGS4–Galpha-o binding response, % at 10 µM. multiplexed bead flow cytometry, RGS–Galpha-o binding;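 also: fluorescently labeled Galpha-o bound to GDP with aluminium fluoride binding biotinylated RGS beads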
Target sequence (P09471 whole entry, looked up): as above
Target sequence (P49798 whole entry, looked up): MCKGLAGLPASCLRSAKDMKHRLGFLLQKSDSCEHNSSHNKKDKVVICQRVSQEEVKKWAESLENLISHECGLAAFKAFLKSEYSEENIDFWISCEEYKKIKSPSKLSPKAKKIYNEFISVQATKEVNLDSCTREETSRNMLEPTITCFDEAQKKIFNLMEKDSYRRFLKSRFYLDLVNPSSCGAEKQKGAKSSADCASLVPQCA
Avidin counter: counter-screen: compounds disrupting biotin binding to avidin beads; shares compounds with RGS16-Gao; streptavidin beads, fluorescein-biotin binding, flow cytometry; inhibition, % at 10 µM; 1,700 tested, under 10 active; AID 1783;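 active = inhibition above 50%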;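 also: median green fluorescence of gated singlet beads compared with DMSO control wells; 0% = DMSO wells and 100% = complete loss of bead fluorescence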
RGS8-Gao single: confirmation of regulators of human RGS8-Galphao interaction | binding response (% of control), % at 10 µM | shares compounds with RGS16-Gao | bead-based flow cytometry RGS8-Galphao binding, fluorescence; actives lie on both sides | 1,700 tested, 3% active; in the data active = binding response below about 72% or above about 130%; inactive = in between;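 also: Galphao activated as GDP AlF4 complex before binding bead RGS8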
RGS7-Gao confirm: RGS7-Galphao interaction regulation, single point confirmation; shares compounds with RGS16-Gao; bead-based flow cytometry RGS7-Galphao binding; actives lie on both sides; response (percent of control binding), % at 10 µM; 1,700 tested, 7.8% active; AID 1837; in the data active = response below about 75% or above about 130%; inactive = in between;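 also: fluorescent Galphao activated with GDP and aluminum fluoride binding bead-coupled RGS7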
RGS16-Gao single: RGS16-Galphao interaction regulation, single point confirmation; 1,700 tested, 4% active; AID 1838; bead-based flow cytometry, RGS16-Galphao binding; actives lie on both sides; shares compounds with RGS16-Gao; response (% of control binding), % at 10 µM; in the data active = response below about 74% or above about 130%; inactive = in between;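 also: Galphao activated as the GDP aluminium fluoride complex binding bead-coupled RGS16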
RGS4-Gao single: RGS4-Galphao interaction regulation, single point confirmation. 1,700 tested, 4% active. binding response (% of control), % at 10 µM. RGS4-Galphao binding, multiplexed bead flow cytometry; actives lie on both sides. shares compounds with RGS16-Gao; in the data active = binding response below about 74% or above about 130%; inactive = in between
RGS19-Gao single: confirmation of regulators of human RGS19-Galphao interaction; shares compounds with RGS16-Gao; bead-based flow cytometry RGS19-Galphao binding; actives lie on both sides; response (percent of control binding), % at 10 µM; 1,700 tested, 5% active; in the data active = response below about 50% or above about 160%; inactive = in between;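 also: 100% = no compound control and 0% = blank background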
Numbers without * were called inactive; i = inactive; ? = inconclusive; . = no result shown; [ ] = remark or other dose. Unless noted, no rule for the calls is given here.

SMILES	RGS7-Gao	RGS8-Gao	RGS16-Gao	RGS4-Gao reg	RGS4-Gao HTS	Avidin counter	RGS8-Gao single	RGS7-Gao confirm	RGS16-Gao single	RGS4-Gao single	RGS19-Gao single
CC(C)Cc1nnc(NC(=O)CSc2ccccn2)s1	.	.	.	.	.	0	102	97	102	99	105
Cc1oc2c(O)c(O)ccc2c(=O)c1-c1ccccc1	?	94	89	92	.	.	.	.	.	.	.
Cc1cc(=O)[nH]c2c1cnn2Cc1ccccc1	105	104	100	101	.	.	.	.	.	.	.
COc1ccc(C(=O)Nc2cc(C(C)=O)c(C)oc2=O)cc1	?	101	101	100	.	.	.	.	.	.	.
Oc1ccc(Nc2nc3ccccc3nc2Nc2ccc(O)cc2)cc1	161*[activator]	110	170	165*[activator]	.	0	95	84	90	87	81
N#CCCN/N=C(/Cc1nc2ccccc2[nH]1)c1cccc(Cl)c1	198*[activator]	169*[activator]	224*[activator]	247*[activator]	.	1	95	97	93	96	96
Cc1ccc(C2=NN(CC(=O)NCc3cccs3)C(=O)CC2)cc1	102	106	117	101	.	.	.	.	.	.	.
O=C(Cc1ccccc1)Nc1nnc(-c2ccco2)s1	103	98	102	101	.	.	.	.	.	.	.
CN1CCN(C2=C(Cl)C(=O)C(c3cnc(N4CCCCC4)s3)=C(Cl)C2=O)CC1	76	64	14*	70	70*	0	27*	18*	-8.3*	63*	-8.1*
CC(NC(=O)Cc1cccs1)C(c1cccs1)N1CCOCC1 (stereo not drawn)	45*	45*	7.5*	39*	.	1	111	119	110	114	105
CC(=O)/C(=N/Nc1ccccc1)Sc1nnc(C(O)c2ccccc2)n1-c1ccccc1 (stereo not drawn)	96	85	18*	99	99*	0	95	105	99	101	106
O=C(Nc1nc(-c2ccccc2Cl)cs1)c1cccnc1	97	98	98	94	.	.	.	.	.	.	.
CC(=O)N1CCc2cc(S(=O)(=O)NC(Cc3ccccc3)C(=O)Nc3cc(C)ccn3)ccc21 (stereo not drawn)	118	153*[activator]	940	129	129*	i	100	101	102	102	105
COc1ccc(C(NC(=O)C2C3C=CC(C3)C2C(=O)O)c2ccccc2)cc1 (stereo not drawn)	102	103	105	101	.	.	.	.	.	.	.
COC(=O)Nc1csc2c1NC(=O)CCCC2	?	18*	-4.2*	-9.2*	.	-1	95	84	91	93	99
COc1ccc(C(=O)N/C(=C/c2cccnc2)C(=O)N2CCOCC2)cc1OC	?	89	81	78	.	.	.	.	.	.	.
O=S(=O)(NCCNc1nccc(C(F)(F)F)n1)c1ccccc1	?	98	99	101	.	.	.	.	.	.	.
Clc1ccc(/C(Cc2nc3ccccc3[nH]2)=N\Nc2ccccc2)cc1	99	101	106	98	.	.	.	.	.	.	.
CC(=O)c1ccc(OCCn2cnc3ccccc32)cc1	109	120	192*[activator]	112	112*	-1	100	101	102	101	109
O=C(c1cc2ccccc2o1)N1CCN(c2ccccc2Cl)CC1	103	100	106	105	.	.	.	.	.	.	.
CN(C)[C@@H]1C(=O)C(C(=O)NCN2CCCC2)=C(O)[C@@]2(O)C(=O)C3=C(O)c4c(O)cccc4[C@@](C)(O)C3CC12 (stereo partly drawn)	8.3*	18*	8	21*	.	-2	53*	26*	54*	60*	35*
CC1=NOC(=O)/C1=C/c1ccc(N(C)C)cc1	102	100	100	101	.	.	.	.	.	.	.
O=C(CC1SC(=NCC2CCCO2)NC1=O)Nc1cccc2ccccc12 (stereo not drawn)	-5.8*	6.6*	-12*	11*	.	0	100	98	97	97	106
OCCSc1nc(-c2ccccc2)nc2c1CCC2	89	80	15*	96	96*	0	100	95	100	100	109
COc1ccc(C(CCNCc2ccc(N(C)C)cc2)C(C)C)cc1 (stereo not drawn)	?	108	109	106	.	.	.	.	.	.	.
SMILES	RGS7-Gao	RGS8-Gao	RGS16-Gao	RGS4-Gao reg	RGS4-Gao HTS	Avidin counter	RGS8-Gao single	RGS7-Gao confirm	RGS16-Gao single	RGS4-Gao single	RGS19-Gao single
c1ccc(-c2nnsc2-c2nc3ccccc3[nH]2)cc1	62	56*	99	84	84*	-1	106	107	104	107	100
COc1ccc(-c2[nH]nc3c2C(c2ccc(OC(=O)N4CCOCC4)cc2)C(C#N)=C(N)O3)cc1 (stereo not drawn)	45*	52*	38	44*	.	.	.	.	.	.	.
CC(=O)NC(CCS(C)(=O)=O)C(=O)Nc1cc(Cl)ccc1Cl (stereo not drawn)	98	104	106	99	.	.	.	.	.	.	.
CCOC(=O)/C=C1\SCC(=O)N1CC(=O)Nc1ccc2c(c1)CCC2	99	103	103	104	.	.	.	.	.	.	.
CC(C)CCN1CCC(N)=NC1=O	217*[activator]	110	191*[activator]	234*[activator]	.	-2	115	104	116	107	86
COc1cccc(NC(=O)CN(C)CC(=O)Nc2ccc(C)cc2Cl)c1	102	102	104	103	.	.	.	.	.	.	.
Cc1csc(NC(=O)C2C3C=CC(C3)C2C(=O)O)n1 (stereo not drawn)	-9.1*	10*	-20*	-23*	.	-1	99	103	100	100	112
O=C(CSC1CC(=O)N(c2ccc(C(=O)O)cc2)C1=O)Nc1ccc(Cl)cc1 (stereo not drawn)	241*[activator]	99	109	123	123*	-1	105	96	104	103	114
CCN1CCN(C(=O)CCNC(=O)Cn2ccc3ccccc3c2=O)CC1	96	99	104	109	.	.	.	.	.	.	.
O=C(CCC1CCCN(C(=O)c2cncs2)C1)NCc1ccc(F)c(F)c1 (stereo not drawn)	231*[activator]	95	119	109	109*	-1	101	97	100	101	83
COc1ccc2c(c1)CCc1sc(NC(=O)c3ccco3)nc1-2	99	100	101	102	.	.	.	.	.	.	.
O=C1c2ccccc2C(=O)N1CCN1CCOCC1	259*[activator]	99	120	92	92*	.	.	.	.	.	.
Cn1c(SCC(=O)N/N=C/C=C/c2ccccc2[N+](=O)[O-])nc2ccccc21	101	100	97	100	.	.	.	.	.	.	.
CCCCNC(=O)c1cc(C)no1	98	102	103	100	.	.	.	.	.	.	.

Bioassay records as filed in PubChem BioAssay.
